CYP2C9 inhib: blockers of cytochrome P450 2C9 activity – biochemical, luminescence, ADME assay, primary screen; 96,000 compounds, 20% hits; CYP2C9 Supersomes, luciferin-H conversion; P11712; AID 777, 2007; inhibition, % at 5 µM;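 active means blocking of liver enzyme CYP2C9 beyond about 50% at 5 µM, limit read from the data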
Target sequence (P11712 whole entry, looked up): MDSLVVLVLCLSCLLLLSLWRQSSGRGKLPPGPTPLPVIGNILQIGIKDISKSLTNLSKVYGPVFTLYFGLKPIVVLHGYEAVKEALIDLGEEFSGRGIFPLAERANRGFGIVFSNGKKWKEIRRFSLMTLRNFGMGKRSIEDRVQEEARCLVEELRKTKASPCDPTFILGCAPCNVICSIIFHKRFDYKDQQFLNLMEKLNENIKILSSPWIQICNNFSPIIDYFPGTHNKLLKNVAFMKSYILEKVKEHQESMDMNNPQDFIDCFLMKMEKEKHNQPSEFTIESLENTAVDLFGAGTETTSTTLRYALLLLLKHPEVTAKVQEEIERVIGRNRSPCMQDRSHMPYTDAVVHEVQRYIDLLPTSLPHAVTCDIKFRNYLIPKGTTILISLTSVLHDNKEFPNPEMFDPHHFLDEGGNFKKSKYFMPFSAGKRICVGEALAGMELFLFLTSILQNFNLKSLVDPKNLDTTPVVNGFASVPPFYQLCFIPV
sEH inhibitor: soluble epoxide hydrolase inhibitors, primary screen, biochemical, human sEH; recombinant human sEH enzymatic activity assay; 91,000 compounds, 0.34% hits; inhibition, % at 2 µM; Bifunctional epoxide hydrolase 2 (Homo sapiens), P34913; in the data active means inhibition above about 80%
CYP2C9 act: human CYP2C9 activators, primary screen, biochemical, luminescence | Cytochrome P450 2C9 (Homo sapiens), P11712 | recombinant CYP2C9, luciferin-H conversion; active compounds read high; factor 1 = untreated enzyme, 0 = blocked | activation factor at 5 µM | 96,000 compounds, 1.4% hits;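 active means activation factor of 2 or more for CYP2C9 at a 5 µM dose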
CYP2C19 act: human CYP2C19 activators, primary screen, biochemical, luminescence; recombinant CYP2C19, luciferin-H EGE luminescence; active compounds read high; 0 = fully inhibited enzyme, 1 = untreated enzyme; activation factor at 5 µM; 96,000 tested, under 10 active; AID 1025, 2008;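 active means activation factor of at least 2 at 5 µM in the primary screen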
sEH activator: soluble epoxide hydrolase activators, primary screen, biochemical, human sEH; 91,000 compounds, 0.04% hits; purified human sEH enzymatic activity, activator screen; AID 717, 2007; Bifunctional epoxide hydrolase 2 (Homo sapiens), P34913; activation, % at 2 µM; in the data active means activation above about 37%
CYP2C19 inhib: blockers of cytochrome P450 2C19 activity – biochemical, luminescence, ADME assay, primary screen; inhibition, % at 5 µM; 96,000 compounds, 21% hits; P33261; CYP2C19 Supersomes, luciferin-H EGE luminescence, 30 min;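 active means CYP2C19 inhibition above a set limit at 5 µM in the primary screen, cut at about 50% in these data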
Each line names hits and unclear results; the compound was inactive in the other large screens. Sampled rows, rich in hits. Any-hit rate of the full collection: about 27%.

O=C(CN1C(=O)C2(OCCCO2)c2ccccc21)NCc1ccccc1	CYP2C19 inhib 64 (no result: sEH inhibitor, sEH activator)
CC(=O)NC1C(=O)Nc2c(C)cc(C)cc21 (stereo unspecified)	none
CCOC(=O)c1ccc(N2C(=O)c3n[nH]c(C)c3C2c2ccco2)cc1 (stereo unspecified)	CYP2C9 inhib 77, CYP2C19 inhib 81
c1ccc(-c2csc(N3CCN(c4ccccn4)CC3)n2)cc1	none
CCOC(=O)C1=C(C)NC2=C(C(=O)CC(C)(C)C2)C1c1ccc(N(C)C)cc1 (stereo unspecified)	none
CCCCc1ccc(NC(=O)CSC2=C(C#N)C(c3ccco3)C3=C(CCCC3=O)N2)cc1 (stereo unspecified)	CYP2C9 inhib 91.8, CYP2C19 inhib 75.5 (no result: sEH inhibitor, sEH activator)
Clc1ccc(-n2c(SCc3nc4ccccc4[nH]3)nnc2-c2ccncc2)cc1	CYP2C9 inhib 84, CYP2C19 inhib 99
CN(CC(=O)NCCC1=CCCCC1)S(=O)(=O)c1ccc2c(c1)c(=O)n(C)c(=O)n2C	none
Cc1ncsc1C(=O)N1N=C2/C(=C/c3ccccc3)CCCC2C1c1ccccc1 (stereo unspecified)	CYP2C9 inhib 52
Cc1cc(/N=C/C=C2\N(C)c3ccccc3C2(C)C)n(CCC#N)n1	CYP2C19 inhib 55.2
COc1cccc(NC(=S)NCCC(c2ccccc2)c2ccccc2)c1	CYP2C9 inhib 68, CYP2C19 inhib 55
CO/N=C(/CNC(=O)c1cccc(Cl)c1)c1ccc(Cl)cc1	CYP2C9 inhib 68, CYP2C19 inhib 92
COC(=O)Nc1ccc(OCc2ccccc2)cc1	none
COc1cccc(Nc2nnc(SCc3cc([N+](=O)[O-])cc4c3OCOC4)s2)c1	CYP2C19 inhib 82.5
COC(=O)CSc1nnc(CNC(=O)Cc2ccccc2)n1C	none
COc1ccc(OC)c(S(=O)(=O)N2CCc3ccccc32)c1	CYP2C19 inhib 76.8
CC1Cc2ccccc2N1C(=O)Cn1cc([N+](=O)[O-])cn1 (stereo unspecified)	none
Cc1cc(=O)n2[nH]c(COc3ccccc3)nc2n1	none
CCOC(=O)C1=C(c2ccccc2)NC(SCC)=C(C#N)C1c1cccnc1 (stereo unspecified)	CYP2C9 inhib 70
COc1ccc(OC)c(C(c2nnnn2C2CCCC2)N2CCN(c3ccccc3)CC2)c1 (stereo unspecified)	CYP2C9 inhib 82, CYP2C19 inhib 90 (no result: sEH inhibitor, sEH activator)
CC(=O)c1cc2c(cc1NC(=O)CSc1nnc(C)s1)OCO2	none
CC(=O)NC12CC3CC(C1)CC(C(=O)Nc1nccs1)(C3)C2	CYP2C9 inhib 56, CYP2C19 inhib 85 (no result: sEH inhibitor, sEH activator)
CCCCN(CCCC)S(=O)(=O)c1ccc(NS(=O)(=O)c2ccc(NC(C)=O)cc2)cc1	CYP2C9 inhib 84
Cc1cc(OC(C)C(=O)N/N=C/CC(C)c2ccccc2)ccc1Cl (stereo unspecified)	CYP2C19 inhib 74
CC(C)(C)C(=O)NC(=C(Cl)Cl)P(=O)(O)O	none
COC(=O)CNC(c1ccccc1)c1cc(C)ccc1NC(=O)CNC(=O)OCc1ccccc1 (stereo unspecified)	CYP2C9 inhib 94, CYP2C19 inhib 82
Cc1cc(C)c(NC(=O)c2ccc(CN3CCc4ccccc4C3)cc2)c(C)c1	none
CCOC(=O)N1CCN(S(=O)(=O)c2c(C)nn(C)c2C)CC1	none
Nc1ccnc(C(F)(F)F)c1C(=O)c1ccccc1	none
COc1ccc(S(=O)(=O)N(C)CC(=O)NCCC2=CCCCC2)cc1C	CYP2C19 inhib 88.5
CC(C)(C)c1cc(C(=O)Nc2cccc3ccccc23)ccn1	none (no result: CYP2C9 inhib, CYP2C9 act, CYP2C19 act, CYP2C19 inhib)
O=C(Nc1cccc(F)c1)C1CCN(C(=O)c2ccc(Br)cc2)CC1	CYP2C9 inhib 92.9, CYP2C19 inhib 90.1
CSc1cc(C)nc(N(C)C(C)=O)n1	none (no result: sEH inhibitor, sEH activator)
CC(C)Cn1c(SC(C)C(=O)Nc2ccc3c(c2)OCCO3)nc2ccccc2c1=O (stereo unspecified)	CYP2C9 inhib 93.2, CYP2C19 inhib 82.8
O=[N+]([O-])c1ccc(Oc2c(F)c(F)nc(N3CCCC3)c2F)cc1	none
COc1ccc(/C=N/Nc2ccccc2)cc1Cn1nc(C)c([N+](=O)[O-])c1C	CYP2C9 inhib 50.2, CYP2C19 inhib 72.5
Cc1cc(C)cc(Oc2ccccc2/C=N\O)c1	CYP2C9 act 2.6
CCOc1cc(CNCCO)c(Cl)cc1OCC(=O)NCCc1ccccc1	CYP2C19 inhib 58
Cc1nnc(NC(=O)CSc2nnc(-c3ccoc3C)n2CC(C)C)s1	none
O=C(COC(=O)c1ccncc1)Nc1cc(Cl)ccc1Cl	CYP2C9 inhib 90, CYP2C19 inhib 66
Cn1c(N2CCN(c3ccccn3)CC2)nc2c1c(=O)n(Cc1ccccc1Cl)c(=O)n2C	none (no result: CYP2C9 inhib, CYP2C9 act, CYP2C19 act, CYP2C19 inhib)
CCOC(=O)c1c(C)nc2c(C#N)cnn2c1C	CYP2C19 inhib 63
CN(C)C(=O)N1CCC(C(=O)NCC2CCCO2)CC1 (stereo unspecified)	none (no result: sEH inhibitor, sEH activator)
CCOc1ccc(-n2c(N)c(C(=O)NCc3ccco3)sc2=S)cc1	CYP2C9 inhib 56.7
O=C(Nc1cccc(C(F)(F)F)c1)C1CCCN1S(=O)(=O)c1cccc2cccnc12 (stereo unspecified)	none
Cn1c(=O)c2cc(S(=O)(=O)Nc3cccc(F)c3)ccc2n(C)c1=O	CYP2C9 inhib 83, CYP2C19 inhib 76
CCOc1ccc(-c2nc(CSCC(=O)NC3CCCc4ccccc43)c(C)o2)cc1 (stereo unspecified)	CYP2C19 inhib 65
CC(C)c1nnc(NC(=O)CCC(=O)NCc2ccc3c(c2)OCO3)s1	none
Cc1ccc(NC(=O)c2ccc(-n3cncn3)c([N+](=O)[O-])c2)cc1	CYP2C9 inhib 91, CYP2C19 inhib 100
CCOc1ccc(S(=O)(=O)N2CCN(C)CC2)c(C)c1C	none
Cc1nc(C#N)c(NCc2ccc3c(c2)OCO3)o1	CYP2C19 inhib 92
COc1cccc(NC=C2C(=O)OC3(CCCCC3)OC2=O)c1	none (no result: sEH inhibitor, sEH activator)
O=C1SC(c2ccccc2)=C/C1=C\N1CCCCC1	CYP2C19 inhib 57
O=C(CCCCCC(=O)N(CCO)CCO)N(CCO)CCO	none
CC(NC(=O)C(Cc1ccccc1)NC(=O)c1ccccc1)C(=O)O (stereo unspecified)	none
O=C(CCC(=O)N1CCOCC1)Nc1nnc(C2CCCCC2)s1	none
CCc1ccc2[nH]c(=O)c(CN(Cc3ccccc3OC)C(=O)Nc3ccccc3OC)cc2c1	CYP2C9 inhib 93
CCN(CC)C(=O)c1sc(NC(=O)Cc2ccc(OC)cc2)c(C#N)c1C	CYP2C9 inhib 78, CYP2C19 inhib 78
CCC(=O)c1ccc(OCC(O)CN2CCN(S(=O)(=O)N3CCCCC3)CC2)cc1 (stereo unspecified)	CYP2C9 inhib 72, CYP2C19 inhib 52
COC(=O)c1ccc(-c2ccco2)n1Cc1cc(C)ccc1C	none
O=C(NC1(C(F)(F)F)Oc2ccccc2O1)N1CCCC1	none
O=[N+]([O-])c1cc(/C=N/OCc2c(Cl)cccc2Cl)ccc1N1CCOCC1	none

Bioassay records: PubChem, several laboratories
